The structures appear in SMILES notation. Screen size: about 370,000 compounds; about 2,600 (0.7%) were called active. Only a selection was taken, and actives are over-represented in it overall. Values without a mark were called inactive.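 The calls were made as follows: active = inhibition above a cutoff: mean of compounds within the control limits plus 3 SD of those (cut at about 17% in these data); inactive = the rest.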

Sialate O-acetylesterase (Homo sapiens), sequence (Q9HAT2 whole entry, looked up): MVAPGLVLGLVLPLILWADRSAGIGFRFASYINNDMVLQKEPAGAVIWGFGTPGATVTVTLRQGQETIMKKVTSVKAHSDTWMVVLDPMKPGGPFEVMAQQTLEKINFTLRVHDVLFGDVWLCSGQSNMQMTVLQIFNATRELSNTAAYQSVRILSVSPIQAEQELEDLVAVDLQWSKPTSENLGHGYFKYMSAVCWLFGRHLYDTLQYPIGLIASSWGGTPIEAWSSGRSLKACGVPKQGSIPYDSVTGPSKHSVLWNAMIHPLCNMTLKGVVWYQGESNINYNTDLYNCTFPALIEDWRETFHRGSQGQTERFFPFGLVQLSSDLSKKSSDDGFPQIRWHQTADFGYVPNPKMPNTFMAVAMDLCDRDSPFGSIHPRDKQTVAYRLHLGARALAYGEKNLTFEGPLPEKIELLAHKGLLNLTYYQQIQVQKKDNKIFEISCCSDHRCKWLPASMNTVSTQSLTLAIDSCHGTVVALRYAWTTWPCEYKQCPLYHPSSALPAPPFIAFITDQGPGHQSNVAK

This assay addresses Sialate O-acetylesterase (Homo sapiens) (UniProt Q9HAT2). Description: human SIAE inhibitors, primary screen, biochemical, fluorescence polarization, FP-Rh probe, 1536-well HTS (AID 1053197).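 Also: 0% = plate median of compound wells and 100% = probe without SIAE protein.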 The note with it: SIAE FP-Rh probe binding, at 9.66 µM, hits give high values. (Fluorescence polarisation rises when a labelled molecule tumbles more slowly, as on binding a larger partner.)
On to `COC(=O)C1CN(CC(C)C)CCS(=O)(=O)N1Cc1ccc(F)cc1` (stereo unspecified), for which the inhibition was -0.32%.
As for `Cc1nc(-c2ccc(Cl)cc2)sc1C(=O)NN`, the figure is 17.1% (active); as for `Oc1ccc(/C=C/c2c(F)cccc2F)c2cccnc12`, 9.1%; as for `CNC(=S)NNC(=O)c1oc2nc(-c3ccccc3)cc(-c3ccco3)c2c1N`, 17.2% (active).
In the case of `COc1ccc(CCNC(=O)C2CCCN(S(=O)(=O)c3ccc(OC)cc3)C2)cc1` (stereo unspecified), the inhibition was -4.52%.
Turning to `O=C(N/N=C/c1ccc(O)c2ccccc12)c1cccnc1`, the inhibition was 18.7% (active).
With `Cc1ccc(-c2nc(C3CCCN(S(=O)(=O)c4ccc(Br)s4)C3)no2)cc1` (stereo unspecified) the figure was 3.3%; with `COc1ccc(C2NC(=O)C(=O)/C2=C(\O)c2ccc(Cl)cc2)cc1OC` (stereo unspecified), 0.15%; with `CCC(NC(=O)C1C2C=CC3(CN(Cc4ccccc4)C(=O)C13)O2)c1ccccc1` (stereo unspecified), 0.07%.
Turning to `O=C(OC12CCCN(C1)/C(=C/c1cccnc1)C2)C1CCCC1` (stereo unspecified), the inhibition is 9.64%.
As for `CC(C)C(C#CC1CC1)N(Cc1ccc2c(c1)OCO2)C(N)=NC(=O)/C=C/c1cccc(C(F)(F)F)c1` (stereo unspecified), the figure is -3.05%.
As for `Cc1cc(NS(=O)(=O)c2ccc(NC(=O)CSc3nnc(-c4ccc(C(C)(C)C)cc4)n3Cc3ccco3)cc2)nc(C)n1`, the figure is -2.29%.
As for `Cc1ccc(C2=CCN(C)C(=O)N2c2ccc(Cl)cc2)cc1`, the figure is -0.37%.
Turning to `COC(=O)C[C@@H]1CC[C@H]2[C@@H](COc3ccc(NS(=O)(=O)CC(F)(F)F)cc3C(=O)N2C)O1`, the inhibition is 8.2%.
As to `O=C(NC1CCCC1)C1CSCCS(=O)(=O)N1Cc1ccccc1` (stereo unspecified), the inhibition is -3.54%.
With `C[C@H]1CCC/C=C/C(=O)c2c(O)cc(O)cc2CC(=O)O1`, the inhibition is 5.43%.
Turning to `COc1ccc(-n2c(SCC(=O)NC3CCCC3)nnc2-c2ccncc2)cc1`, the inhibition was 6.27%.
As for `COc1cc(/C=N\Nc2nc(-c3cccs3)c(NC(C)=O)s2)ccc1O`, the inhibition is 18.3% (active).
For `COc1ccc(C2C(C(C)=O)=C(O)C(=O)N2CCc2c[nH]c3ccccc23)cc1` (stereo unspecified), the inhibition is 18.4% (active).
For the compound `CCCCC(CC)CNC(=O)C(=O)C1C(=O)Nc2ccccc21` (stereo unspecified), the inhibition is 4.38%.
For the compound `CC(C)=CCCC1(C)C=Cc2c(ccc3c2[nH]c2cc(O)c(C)cc23)O1` (stereo unspecified), the inhibition is 20.8% (active).
Take `Cc1cc(=O)[nH]c(SCC(=O)Nc2ccc(F)cc2F)n1`: the inhibition was -0.82%.
With `COc1ccccc1/C=C/C=N/NC(=O)CN1CCN(Cc2ccccc2)CC1` the figure was 17.3% (active).
As for `COc1cc(NC(=O)C2CCCN(S(=O)(=O)c3ccc(C(C)(C)C)cc3)C2)cc(OC)c1` (stereo unspecified), the figure is -0.78%.
Turning to `Cc1ccc(NC(=O)Cc2cccc(F)c2)c(S(=O)(=O)N2CCOCC2)c1`, the inhibition was -2.62%.
As for `CCCCNC(=O)C[C@@H]1C(=O)N(CCc2ccc(Cl)cc2)C2=CCCC[C@]21C(=O)OCC`, the figure is -0.15%; as for `O=S1(=O)c2c(cccc2N2CC[C@H](O)C2)O[C@@H]2CCN1C2`, 6.21%; as for `CSc1ccc(Oc2cccc3c2S(=O)(=O)N([C@H](C)c2ccccc2)C[C@@H](COCc2ccccc2)O3)cc1C`, -4.88%.
With `CC(C)c1cc(C(=O)N/N=C/c2ccoc2)c(O)c(C(C)C)c1` the figure was -13.5%; with `NNc1nc2c(Cl)cccc2s1`, 17.2% (active); with `COc1cccc(/C=C2\CC3(OC(C)=O)CCCN2C3)c1` (stereo unspecified), 5.6%.
For the compound `CCOC(=O)C(=O)N(Cc1ccccc1)c1ccccc1C(=O)Nc1cc(OC)ccc1OC`, the inhibition is -7.2%.
As for `Cc1ccc(NC(=O)[C@H](Cc2ccccc2)NC(=O)CC[C@H]2O[C@@H](n3ccc(=O)[nH]c3=O)[C@H](O)[C@@H]2O)cc1C`, the figure is 0.53%; as for `COC(=O)[C@]1(C#N)CC(=O)N(CC2CCCCC2)[C@@H]1c1ccccc1`, 2.31%.
Turning to `N#Cc1ccc(OC[C@@H](O)CN2CCC(C(O)(c3ccccc3)c3ccccc3)CC2)c(F)c1`, the inhibition is -5.05%.
`C=CCN1C(=O)[C@@H](CC(=O)N2CCN(C(=O)OCC)CC2)[C@]2(C(=O)OCC)CCCCC/C=C/12`: the inhibition was 2.29%.
As for `CC(=N\NC(=O)c1cc(Br)ccc1O)/C(=N/O)C(=O)Nc1ccccc1`, the figure is 9.77%; as for `CC(C)CNS(=O)(=O)CC1NCCc2ccccc21` (stereo unspecified), -2.16%.
As for `S=C(Nc1ccc(Br)cc1Cl)NC1CCN(Cc2ccccc2)CC1`, the figure is 5.25%.
With `NS(=O)(=O)c1ccc(NC(=O)COC(=O)c2c3c(nc4ccccc24)/C(=C\c2ccc4c(c2)OCO4)CCC3)cc1` the figure was 43.9% (active).
Regarding `O=C(N/N=C1\CCSC1)c1cc(Cl)ccc1O`, the inhibition is 8.12%.
Turning to `CC(CCN1CCC(C(O)(c2ccccc2)c2ccccc2)CC1)Oc1ccc(Cl)cc1` (stereo unspecified), the inhibition was -3.91%.
For the compound `CC(=O)OCCN1CCCC12CCC(c1ccccc1)CC2` (stereo unspecified), the inhibition is -7.94%.
Consider `CCN(C(=O)COC(=O)c1cc(S(=O)(=O)N2CCc3ccccc32)ccc1OC)C1CCS(=O)(=O)C1` (stereo unspecified), for which the inhibition was -1.8%.
With `CCOC(=O)[C@]12CCCCC/C=C\1N(Cc1ccc(OC)cc1)C(=O)[C@H]2CC(=O)NCCCN1CCCC1=O` the figure was 4.21%; with `COc1ccc(/C=N/NC(=O)c2ccncc2)cc1CN1CCCc2ccccc21`, 18.8% (active).
`COc1ccc(CCNc2ncnc3nc[nH]c23)cc1OC`: the inhibition was 32.2% (active).
As for `Oc1ccc(N2CCN(C(=S)NCc3ccccc3)CC2)cc1`, the figure is 10.2%; as for `O=C(NC(=S)Nc1cccc(-c2ccc(CO)o2)c1)c1cccs1`, -33.9%.
As for `COP(=O)(O)CNC(=O)OCc1ccccc1`, the figure is 0.82%; as for `CCOC(=O)c1nnn(-c2nonc2OC)c1-c1ccccc1`, 1.88%.
As to `Cc1ccc(Cn2cc(CN3[C@@H](CC(C)C)COc4ccc(Cl)cc4S3(=O)=O)nn2)cc1`, the inhibition was 1.1%.
With `O=C(N1CCOCC1)N1CC[C@H]2[C@H](CCCN2Cc2ccc(F)cc2)C1` the figure was 0.67%.
With `CCN(/N=C/c1ccccc1)c1cc(=O)n(C)c(=O)[nH]1` the figure was 10.2%.
On to `O=C(CSc1nc2c(c(=O)[nH]1)CCCC2)N1CCCCC1`, for which the inhibition was 1.16%.
On to `Cc1ccc(NC(=O)Nc2cc(C)nn2-c2ccccc2)cc1`, for which the inhibition is 0.39%.
Turning to `C/C(N)=C(/C#N)C(=O)COC(=O)C1=NN(c2ccccc2)C(=O)CC1`, the inhibition was 0.03%.
As for `Nc1ncnc2c1ncn2[C@@H]1O[C@H](C(=O)N2CCCN(Cc3ccccc3F)CC2)[C@@H](O)[C@H]1O`, the figure is -1.61%; as for `FC(F)(F)c1cccc(NC(=S)OC2CCC23CCC(c2ccccc2)CC3)c1` (stereo unspecified), -8.64%.
With `CN(C)c1ccc(NC(=O)NC2CCCCN(Cc3ccc(Cl)cc3)C2=O)cc1` (stereo unspecified) the figure was 11.1%.
As to `CCCCCN1CCCCC(NC(=O)C(C)CCC)C1=O` (stereo unspecified), the inhibition is -1.97%.
As for `CCC(=O)Nc1ccc2c(c1)C(=O)N(C)[C@H]1CC[C@H](CC(=O)NCCOC)O[C@@H]1CO2`, the figure is -4.02%; as for `COC(=O)[C@@]12CCCCC3=C1N(CCC3)C(=O)[C@H]2CC(=O)NCc1cccc2ccccc12`, 3.42%; as for `S=C(NCCCc1cnc[nH]1)NCCCN(Cc1ccc(Cl)c(Cl)c1)c1ccc(Br)cn1`, 38.7% (active).
With `CCCCC[C@H](C)N1C[C@@H](COCc2ccccc2)Oc2cc(N3CCC[C@@H]3CO)ccc2S1(=O)=O` the figure was 2.79%; with `CCOC(=O)C1CCN(C(=O)C(C)(C)NC(=O)Nc2ccccc2Cl)CC1`, -1.25%.
Turning to `C=CCn1c(SCC(N)=O)nnc1-c1ccccc1OC`, the inhibition was -7.56%.
With `Cc1nc(N2CCOCC2)sc1C(=O)NN`, the inhibition is 4.29%.
As for `CCOC(=O)C1Sc2[nH]c(=O)sc2C(c2ccc(Cl)cc2)C1C(=O)OCC` (stereo unspecified), the figure is 24.7% (active); as for `Nn1c(SCC(=O)N2c3ccccc3Sc3ccccc32)nnc1-c1n[nH]c2c1CCC2`, -8.15%; as for `O=C(CSc1nnc(COc2ccccc2)n1-c1ccc(Cl)cc1)Nc1ccc2c(c1)OCO2`, -2.77%.
With `CC(=O)O[C@@]1(C(C)=O)CCC2[C@H]3C=C(C)C4=CC(=O)CC[C@@]4(C)C3CC[C@]21C` (stereo partly specified) the figure was 4.07%; with `CN(C)Cc1cn(-c2ccc(-c3noc4c3C(=O)N(CC(=O)N3CCOCC3)CC4)cc2)nn1`, -2.28%; with `COc1ccc(C2CC=C(C(=O)O)C(c3ccccc3F)N2S(=O)(=O)c2ccc(C)cc2)cc1OC` (stereo unspecified), -2.16%.
With `O=C(NCC1COc2ccccc2O1)c1ccc(NC(=O)c2cc(F)ccc2F)cc1` (stereo unspecified) the figure was -1.61%; with `CCCCC[C@H](C)N1C[C@@H](COCc2ccccc2)Oc2cc(N3CC[C@@H](N(C)C)C3)ccc2S1(=O)=O`, 23.3% (active).
Take `O=C(NNc1c2ccccc2nc2ccccc12)c1cc2ccccc2cc1O`: the inhibition was 49.5% (active).
With `COc1cc(C(=O)Nn2c(CC(C)C)nc3ccccc3c2=O)cc(OC)c1OC` the figure was -1.34%.
With `NC(=O)Cn1cc(/C=N\NS(=O)(=O)c2ccccc2)c2ccccc21` the figure was 10.5%; with `COC(=O)C[C@@H]1CC[C@@H]2[C@@H](COc3ccc(NC(=O)Nc4ccc(F)c(F)c4)cc3C(=O)N2C)O1`, -2.22%.
As for `CCCCNC(=O)C[C@H]1C(=O)N(Cc2ccc(OC)cc2)C2=CCCC[C@@]21C(=O)OCC`, the figure is -2.41%; as for `O=C(O)Cc1sc(-c2ccccc2)nc1-c1cccs1`, 23.1% (active).
For the compound `CCOC(=O)c1ccc(NNC(C)=O)c([N+](=O)[O-])c1`, the inhibition was 3.08%.
With `Cc1ccnc(NS(=O)(=O)c2ccc(NC(=O)c3oc4ccccc4c3C)cc2)n1`, the inhibition is -5.42%.
In the case of `N#CC(C(N)=O)=C1CCC2(CC1)OCCCCO2`, the inhibition was -1.29%.
As for `Cc1ccc(S(=O)(=O)N2CCC(C(=O)OCC(=O)N(C)c3ccccc3)CC2)cc1C`, the figure is -1.79%.

In general, inhibition refers to the drop in the measured response relative to a control, in per cent.

The values above are taken from PubChem BioAssay AID1053197 (The Scripps Research Institute Molecular Screening Center, 2014).
